HPGD inh: blocks human HPGD enzyme activity; purified HPGD, NADH fluorescence kinetic, PGE2 substrate; P15428; AID 894; 4.3% of 150,000 active; Potency, µM, inactives show at the top dose activity change, negative = inhibition, hits mostly inhibitors; further: potency means the concentration at half of the fitted maximal effect
Target sequence (P15428 whole entry, looked up): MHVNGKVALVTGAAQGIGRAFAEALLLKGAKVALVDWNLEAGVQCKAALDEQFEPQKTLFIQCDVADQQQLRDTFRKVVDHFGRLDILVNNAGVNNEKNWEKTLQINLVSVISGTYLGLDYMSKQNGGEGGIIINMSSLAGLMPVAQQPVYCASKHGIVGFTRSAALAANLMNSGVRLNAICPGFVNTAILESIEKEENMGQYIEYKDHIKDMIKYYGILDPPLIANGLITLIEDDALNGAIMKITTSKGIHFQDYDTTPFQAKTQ
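NADH formation kinetics: reaction with 30 uM PGE2 and 1 mM NAD+ (final), 20 nM enzyme, Tris-HCl pH 8 with Tween 20, after 15 min compound preincubation at room temperature. Fluorescence change, last versus first of five reads.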
ALDH1A1 inh: inhibitors of human aldehyde dehydrogenase 1A1. 7.3% of 220,000 active. Purified ALDH1A1, NADH fluorescence, propionaldehyde substrate. Potency, µM (doses to about 75.3 µM), for inactives: at the highest dose activity, negative = inhibition, usual class: inhibitors. P00352;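 further: potency means the concentration at half of the fitted maximal effect; plate controls were no enzyme wells and a reference inhibitor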
IMPase cell inh: cell-permeable inhibitors of inositol monophosphatase (IMPase) | CHO-M1 cells, IP1 accumulation, HTRF TR-FRET ratio | AID 901 | inhibition (IP1 accumulation), % at 46.1 µM | P97697 | 120,000 tested, under 10 active; active means well fitted curve in the direction sought with a large enough effect in the signal ratio, not every such curve was filed as active; inconclusive means small, poorly fitted or top-dose-only effect, or a change in a side signal; inactive means no such curve, though single readings can be large or run the other way; the % refers to the signal ratio;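 further: cells stimulated with carbachol in lithium chloride buffer; plate controls were DMSO basal wells for no effect and reference inhibitor wells for full effect; higher means more IMPase inhibition seen as more IP1 and lower FRET ratio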
Target sequence (P97697 whole entry, looked up): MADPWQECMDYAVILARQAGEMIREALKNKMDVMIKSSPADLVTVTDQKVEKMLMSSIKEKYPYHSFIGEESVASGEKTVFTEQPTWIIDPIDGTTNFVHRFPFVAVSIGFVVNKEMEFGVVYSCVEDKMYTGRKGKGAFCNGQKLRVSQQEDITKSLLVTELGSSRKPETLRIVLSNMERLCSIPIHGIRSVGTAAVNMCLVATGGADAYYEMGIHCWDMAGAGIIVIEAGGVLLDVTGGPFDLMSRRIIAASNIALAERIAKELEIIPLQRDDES
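The IP-One HTRF competitive assay in carbachol-stimulated CHO-M1 cells quantifies cellular IP1. Compounds spanned up to 46 uM final, and activity is expressed as AC50 from concentration-response fits of the ratio and donor data.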
Active calls of the source: *; ? = inconclusive; nt = not tested or not shown; ! = a repeat was not active; [ ] = remark or other dose. Rows were chosen to be rich in hits. Some 9% of all compounds tested hit in one or more screens of this group. Unless noted, the call rests on the fitted dose curve; in most records, active means well fitted inhibition curve with a large enough effect (not every such curve was filed as active); inconclusive means small, poorly fitted or top-dose-only effect, or another doubt; inactive means no such curve, though single readings can be large or run the other way. Unless noted, on the % scale 0 is the no-effect control and ±100 the full control effect.

SMILES	HPGD inh	ALDH1A1 inh	IMPase cell inh
CC(C)=CCN1CCN(Cc2cn[nH]c2C2CCCCC2)CC1CCO (stereo unspecified)	nt	9.7%	nt
COc1ccc(NS(=O)(=O)c2ccc3nc(COc4cccc5ccccc45)[nH]c3c2)cc1	35.5µM*	22.4µM*	nt
CC(/C=N/NC(=O)c1c(Br)cnn1C)=C\c1ccccc1	-17.6%	-0.4%	nt
CNc1ccc(S(=O)(=O)NCC(=O)OCC(=O)Nc2cccc(Cl)c2Cl)cc1[N+](=O)[O-]	-16.3%	?	nt
Cc1cc2cc(C)c3nnc(SCC(=O)Nc4ccc(S(=O)(=O)N5CCCCC5C)cc4)n3c2cc1C (stereo unspecified)	-12.2%	?	nt
Cc1nn(CC(=O)N2CCOCC2)c(=O)c2ccccc12	nt	-2.2%	8.4
Cc1nnc(NC(=O)CCC(=O)N2CCN(CCc3ccccc3)CC2)s1	-5.9%	3.2%	-4.7
O=C(CSc1nccn1-c1ccc(Cl)cc1)NCc1ccc2c(c1)OCO2	3.6%	-5.9%	1.0
N#C/C(=N\Nc1cccc2ccccc12)c1nnc2n1CCCCC2	17.8µM*	22.0%	-3.6
COc1ccc(S(=O)(=O)N2CCN(CC(=O)Nc3ccc(F)c(F)c3)CC2)cc1	-6.7%	?	0.1
O=Cc1cccn1-c1sc2c(c1C(=O)O)CCCC2	-10.4%	5.0%	nt
Cc1ccc(NC(=O)/C(=C\c2ccc([N+](=O)[O-])cc2)NC(=O)c2ccccc2)cc1	-10.2%	-5.7%	1.7
CCN1C(=O)N/C(=C/c2ccc(C)o2)C1=O	-22.9%	15µM*	nt
COc1cccc(N2CCN(C3CC(=O)N(c4ccc(F)c(Cl)c4)C3=O)CC2)c1 (stereo unspecified)	-27.5%	3.55µM*	10.8
CCc1n[nH]c(=S)n1/N=C/c1ccccc1OCc1ccc(Cl)cc1	nt	7.1%	nt
COCCNC(=O)c1ccc2c(c1)NC(=O)CS2	35.5µM*	7.8%	0.0
CCCC12CN3CC(C)(CN(C1)C3c1ccc3c(c1)OCO3)C2=O (stereo unspecified)	-5.6%	2µM*	16.3
O=C(CCC(=O)NNC(=O)Nc1cccc(Cl)c1)NCc1ccccc1	nt	-1.2%	nt
CC(C)NC(=O)c1ccc2c(=O)n(Cc3ccco3)c(=S)[nH]c2c1	-16.6%	8.91µM*	-2.6
Nc1nc(N)c2[nH]cnc2n1 (tested in a mixture with another compound)	-9.2%	11.0%[13.5 µM]	nt
CN(C)c1ccc(CNC(=O)[C@@]2(C)C=C[C@@H](Cc3ccccc3)N2C)cc1	-14.8%	20µM*	nt
CCC(C)OC(=O)/C(C#N)=C\c1ccc(-c2cccc(C(F)(F)F)c2)o1 (stereo unspecified)	nt	nt	-12.4
Cc1cc(C)nc(NS(=O)(=O)c2ccc(N/C=C\C(=O)c3ccc(Cl)cc3)cc2)n1	-11.1%	-7.1%	-7.6
O=C(OCC1OC(OC(=O)c2cc(O)c(O)c(OC(=O)c3cc(O)c(O)c(O)c3)c2)[C@@H](OC(=O)c2cc(O)c(O)c(OC(=O)c3cc(O)c(O)c(O)c3)c2)C(OC(=O)c2cc(O)c(O)c(OC(=O)c3cc(O)c(O)c(O)c3)c2)C1OC(=O)c1cc(O)c(O)c(OC(=O)c2cc(O)c(O)c(O)c2)c1)c1cc(O)c(O)c(OC(=O)c2cc(O)c(O)c(O)c2)c1 (stereo partly specified)	3.16µM*	?	nt
CC(=O)Nc1sc(NC(=O)c2ccc(Cl)cc2)nc1-c1cccs1	-19.4%	-8.6%	-1.5
SMILES	HPGD inh	ALDH1A1 inh	IMPase cell inh
CC1CC(C)CN(Cc2nc3c(c(=O)n(C)c(=O)n3C)n2CCN2CCOCC2)C1 (stereo unspecified)	-0.5%	7.94µM*	2.1
CSCCC(NC(=O)c1ccc(Cl)cc1)C(=O)OCC(=O)Nc1cc(Cl)ccc1C#N (stereo unspecified)	-11.7%	-7.0%	nt
Cc1ccc(-n2ncc3c(NNC(=O)c4cccs4)ncnc32)cc1	nt	0.6%	nt
COC(=O)c1cc(Cl)c(NC(=O)/C=C/c2ccc(Cl)cc2)cc1OC	?	?	-3.4
CCCCC(=O)N1CCN(c2ccc(OC)cc2[N+](=O)[O-])CC1	14.1µM*	?	nt
CCOc1ccc(C(=O)OCC(=O)NCc2ccco2)cc1OCC	-5.8%	?	0.1
COc1ccc2c(Cl)c(C(=O)NN)sc2c1	-29.1%	1.12µM*	-4.1
COc1ccc(NC(=O)N2CCC3(CC2)CCN(C(=O)c2cc(C(F)(F)F)cc(C(F)(F)F)c2)CC3)cc1	-5.1%	3.3%	nt
CCOC(=O)c1c(CC(C)C)csc1NC=O	-19.3%	?	7.4
CCN(CC)C(=O)CSc1nc2ccc(NC(=O)CSc3nnc(COc4ccccc4C)n3C)cc2s1	20µM*	?	7.4
COc1ccc2c(=O)c3c(=O)n(Cc4ccco4)c(C(C)C)nc3oc2c1	-27.7%	9.46µM*	-4.2
CC(/C=C/C(=O)NO)=C\[C@@H](C)C(=O)c1ccc(N(C)C)cc1	-21.8%	28.2µM*!	nt
CC(C(=O)Oc1ccc2c(c1)OCO2)N1C(=O)c2ccccc2C1=O (stereo unspecified)	-12.6%	-5.0%	2.1
CCOC(=O)c1ccc2c(c1)[nH]c(=S)n2CC	nt	25.1µM*	nt
COC(=O)[C@H](COC(C)(C)C)NC(=O)O[C@@H]1C(=O)c2ccc(OC)cc2O[C@H]1c1cccc(C(F)(F)F)c1	-7.1%	-2.4%	nt
OCC1OC(O)C(O)C(O)C1O (stereo unspecified)	-5.1%	16.7%	nt
CCCCn1c(C(C)NC(=O)CC)nc2ccccc21 (stereo unspecified)	-5.5%	-4.0%	2.4
CNCc1ccccc1OCC(=O)Nc1ccccc1OC	-6.1%	4.6%	-1.9
O=C(Cn1nnc(-c2ccccc2)n1)N1CCN(c2ccc(F)cc2)CC1	nt	-0.5%	nt
COC(=O)CSc1nnnn1-c1cccc2ccccc12	-26.3%	?	1.4
COCCNC(=O)NC(=O)CN1CCN(C(c2ccccc2)c2ccccc2)CC1	nt	-2.0%	nt
S=C(NC1CCCC1)N1CCN(C/C=C/c2ccccc2)CC1	nt	-4.2%	nt
CC(=O)c1c(N2CCN(C)CC2)nc(=S)n(-c2cc(C)ccc2C)c1C	nt	1.4%	nt
O=C(COc1ccccc1Cl)N1CCN(c2ccc([N+](=O)[O-])c(N3CCCCC3)c2)CC1	-23.1%	1.58µM*	1.9
CCCOc1cc(CN2CCCCC2)cc(C(C)=O)c1	-0.1%	-12.1%	-0.9
SMILES	HPGD inh	ALDH1A1 inh	IMPase cell inh
CC(C)(C)N=C1NN=C(c2cc3ccccc3o2)CS1	nt	22.4µM*	-4.9
CCOC(=O)c1c(NC(=O)CNCCO)sc(C)c1C	nt	?	4.7
Cc1cc(C(=O)CSc2nnnn2-c2ccccc2)c(C)n1-c1ccc2c(c1)OCO2	-18.6%	0.251µM*	nt
O=C(Nc1cccc(C(F)(F)F)c1)c1ccc2nc(N3C(=O)CCC3=O)sc2c1	?	?	6.7
COc1ccc(CN2C(=O)/C(=C/c3ccncc3)SC2=S)cc1	-19.9%	10µM*	nt
CN1CCN(c2ccc(C(=O)NC3CCCCC3)cc2[N+](=O)[O-])CC1	nt	-11.9%	nt
COc1ccc(-c2noc(C3CCCN(S(=O)(=O)c4ccc(C)c(Cl)c4)C3)n2)cc1OC (stereo unspecified)	nt	1.1%	18.5
CCOC(=O)c1c(NC(=O)Cn2nnc(-c3ccc(Cl)cc3)n2)sc(C)c1C	-3.1%	1.0%	-11.1
CC(C)NCC1CCc2cc(CO)c([N+](=O)[O-])cc2N1 (stereo unspecified)	nt	4.1%	nt
Cc1ccccc1CS(=O)(=O)c1nnc([C@H](CC(C)C)NC(=O)OC(C)(C)C)o1	12.6µM*	0.4%	11.9
Clc1cccc(-c2nnc(CN3CCN(c4ccccn4)CC3)o2)c1	nt	nt	0.1
CC1CCC(C(=O)O)NC1c1ccc(C#CCN(C)C)cc1 (stereo unspecified)	nt	23.2%[13.5 µM]	nt
COC(=O)c1c(NC(=O)CC2SC(N)=NC2=O)sc2c1CCCC2 (stereo unspecified)	-14.6%	25.1µM*	-13.2
CN1CCC(N(C)C(=O)CCc2nc3ccccc3c(=O)[nH]2)CC1	-7.6%	0.0%	0.4
